According to PubChem BioAssay (EPA / NIEHS):
Values joined by “and” are separate entries in the source; they are usually repeats but may differ in a detail not shown here. Equal entries are not always repeated. The source holds several records for some structures; these can differ, active in one and inactive in another. Active and inactive are the calls of the source. Rule for the calls: active = hit-call score of the fitted dose curve at least 0.9, where 1 is the maximum; inactive = score below 0.9.

Assay: CCTE_Shafer_MEA_dev_per_network_spike_spike_percent: CCTE's Neural Network Formation Assay for Percent of Spikes in a Network Spike, Shafer Lab (AID 2284054)
Experimental: CCTE_Shafer_MEA_dev assay is conducted using Axion Biosystems 48 well microelectrode array (MEA) plates and Maestro recording system. Each well of the MEA plate contains a grid of 16 microelectrodes embedded in the culture surface. Electrically active cells, such as neurons, can be cultured over the electrodes, and electrical activity in these cells can be recorded extracellularly. The spontaneous firing of neurons is captured from each electrode on a microsecond timescale providing both temporally and spatially precise data. […] The CCTE_Shafer_MEA_dev assay uses primary cultures of rat cortical neurons. Recordings are made on days post-plating 5, 7, 9 and 12. As these cultures mature over time, neural networks develop functional activity and form cohesive networks in which electrical activity can be highly coordinated. CCTE_Shafer_MEA_dev_per_network_spike_spike_percent is 1 of 19 assay components of the CCTE_Shafer_MEA_dev assay. It measures the percent of spikes (action potential firings) in a network spike (temporally-clustered group of spikes across multiple electrodes) as the number of spikes that occur within a 0.05 s time window at the peak of a network spike divided by the total number of spikes during a recording in a microelectrode array (MEA) using Axion Biosystems Maestro 768 channel amplifier with the AxIS adaptive spike detector. To collapse across multiple recordings made on days post-plating 5, 7, 9 and 12, the trapezoidal area-under-the-curve of the component is calculated.Data from the assay component CCTE_Shafer_MEA_dev_per_network_spike_spike_percent was analyzed into 1 assay endpoint. This assay endpoint, CCTE_Shafer_MEA_dev_per_network_spike_spike_percent, was analyzed in the negative analysis fitting direction relative to DMSO as the negative control and baseline of activity. Using a type of functional reporter, gain or loss-of-signal activity can be used to understand electrical activity.
On the day prior to culture, each well was coated thoroughly with 150 uL of 0.05% polyethyleneimine (PEI, Sigma Cat P3143) in 50 mM HEPES (Sigma Cat H7523) at a pH of 8. The plate was incubated at 37C for one hour. PEI was rinsed out with 500 uL of sterile water three times. Plates were stored at 4C until the day of culture. This culture was plated at a seeding density of 1.5 x 10^5 cells/well on a 48-well MEA plate, prepared as described above. Cells were administered via a 25 uL media/laminin ([…]; Sigma Cat L2020-1MG) drop directly onto the microelectrode array, as adding the cells with the laminin results in better attachment than pre-coating with laminin. After 2 hours, an additional 475 uL of cortical media was added and the cells returned to the incubator. Exposure starts at day 0 of plating and is continued over twelve days of network development until the experiment is terminated. Cells are fed with fresh medium on DIV 5 and 9, following the recordings on those days. The entire volume of media in the well is exchanged and any vehicle or compound treatment is renewed. Complete details are found in OP-NHEERL/ISTD/SBB/TJS/2015-03-r0 (available on request, email shafer.tim@epa.gov). Measurement of the electrical activity is non-invasive, and recordings can be made from the same plate over multiple different days of the culture. In cortical neurons, this allows for the measurement of extracellular action potentials over the period during which networks form in the MEA plate.

Row | Compound | AC50 | outcome
1 | CCOC(=O)CC(SP(=S)(OC)OC)C(=O)OCC (stereo not drawn) | 11 µM (active) and 3.69 µM (active) | –
2 | CCCCC(CC)COC(=O)c1ccccc1C(=O)OCC(CC)CCCC (stereo not drawn) | 7.71 µM (active) and 22.4 µM (active) | inactive
3 | CCCCNC(=O)OCC#CI | 2.91 µM (active) and 1.17 µM (active) | –
4 | CNC(=O)ON=CC(C)(C)SC | – | inactive
5 | CN(C)C(=S)SSC(=S)N(C)C | 0.00821 µM (active) | –
6 | C=CC1(C)OC(=O)N(c2cc(Cl)cc(Cl)c2)C1=O (stereo not drawn) | – | inactive
7 | CCCCOC(=O)c1ccccc1C(=O)OCCCC | – | inactive
8 | COC(=O)N(OC)c1ccccc1COc1ccn(-c2ccc(Cl)cc2)n1 | 157 nM (active) and 13.6 nM (active) | –
9 | N#Cc1nn(-c2c(Cl)cc(C(F)(F)F)cc2Cl)c(N)c1S(=O)C(F)(F)F (stereo not drawn) | 4.41 µM (active) | –
10 | C=CCC1=C(C)[C@@H](OC(=O)[C@@H]2[C@@H](C=C(C)C)C2(C)C)CC1=O | – | inactive
11 | CCOc1cc(Oc2ccc(C(F)(F)F)cc2Cl)ccc1[N+](=O)[O-] | 13.2 µM (active) | –
12 | CO/C=C(/C(=O)OC)c1ccccc1Oc1cc(Oc2ccccc2C#N)ncn1 | 1.83 µM (active) and 433 nM (active) | –
13 | COP(N)(=O)SC (stereo not drawn) | – | inactive
14 | C=CCC1=C(C)C(OC(=O)C2C(C=C(C)C)C2(C)C)CC1=O (stereo not drawn) | 4.76 µM (active) | inactive
15 | CCNc1nc(Cl)nc(NC(C)C)n1 | – | inactive
16 | CCCCNC(=O)n1c(NC(=O)OC)nc2ccccc21 | – | inactive
17 | Cc1ccc(-c2c(Cl)nc(C#N)n2S(=O)(=O)N(C)C)cc1 | – | inactive
18 | COP(=S)(OC)Oc1nc(Cl)c(Cl)cc1Cl | – | inactive
19 | Cc1c(F)c(F)c(COC(=O)C2C(/C=C(\Cl)C(F)(F)F)C2(C)C)c(F)c1F (stereo not drawn) | 1.45 µM (active) | –
20 | COc1ccc(C(c2ccc(OC)cc2)C(Cl)(Cl)Cl)cc1 | 3.28 µM (active) | –
21 | CC(C)(C)c1ccc(CSc2cnn(C(C)(C)C)c(=O)c2Cl)cc1 | 0.00179 µM (active) | –
